Source: PubChem (The Scripps Research Institute Molecular Screening Center)
CHRM1 antagonist – human CHRM1 antagonism; P11229; CHO-K1 hM1, Fluo-8 calcium fluorescence, ACh EC80 antagonist; inhibition, % at 3 µM; 360,000 compounds, 1.3% hits;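 active means percent inhibition above its own plate's cutoff, namely the mean of that plate's compound wells plus 3 SD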;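 further: peak over basal fluorescence ratio during 140 s after agonist addition; 0% = ACh EC80 plus DMSO and 100% = DMSO alone without agonist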
Target sequence (P11229 whole entry, looked up): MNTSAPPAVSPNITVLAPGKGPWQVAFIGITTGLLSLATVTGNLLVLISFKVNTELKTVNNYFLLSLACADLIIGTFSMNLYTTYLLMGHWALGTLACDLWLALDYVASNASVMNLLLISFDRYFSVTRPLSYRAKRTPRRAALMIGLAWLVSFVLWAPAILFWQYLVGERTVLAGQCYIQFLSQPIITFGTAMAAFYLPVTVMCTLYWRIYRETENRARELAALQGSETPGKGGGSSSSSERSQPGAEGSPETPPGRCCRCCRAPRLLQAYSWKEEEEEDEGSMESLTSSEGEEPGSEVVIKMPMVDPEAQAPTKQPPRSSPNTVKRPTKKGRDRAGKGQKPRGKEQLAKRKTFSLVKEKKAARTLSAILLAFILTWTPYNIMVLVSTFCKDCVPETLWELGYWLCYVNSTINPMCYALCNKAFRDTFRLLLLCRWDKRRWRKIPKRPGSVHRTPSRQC
M1 PAM – positive allosteric modulators of human M1 muscarinic receptor; AID 588819; 360,000 compounds, 0.088% hits; activation, % at 3 µM; CHO-K1 hM1, Fluo-8 calcium fluorescence, ACh EC20; 0% = ACh EC20, 100% = maximal ACh; in the data active means activation above about 19%, passing the limit was not always enough
CHO-K1 Ca PAM – M1 PAM counterscreen hit in parental CHO-K1 cells; 360,000 compounds, 0.02% hits; activation, % at 3 µM; ATP EC20, Fluo-8 calcium fluorescence; 0% at ATP EC20, 100% at ATP max; AID 602247;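 active means activation above the run cutoff, the mean activation of all test compounds plus 3 SD, cut at about 40% in these data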;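 further: peak over basal fluorescence ratio in a 140 s read after ATP addition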
CHO-K1 Ca antag – nonselective inhibitor or artifact in parental CHO-K1 cells | ATP-induced calcium, Fluo-8 fluorescence | inhibition, % at 3 µM | 360,000 compounds, 0.6% hits;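 active means inhibition above a per-plate cutoff, the plate's mean sample inhibition plus 3 SD, cut at about 24% in these data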;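 further: 0% = DMSO plus EC80 ATP and 100% = DMSO alone without ATP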
CHO-K1 Ca ag – M1 agonist counterscreen hit in parental CHO-K1 cells | activation, % at 3 µM | Fluo-8 calcium fluorescence; scaled to maximal ATP response, vehicle zero | AID 602248 | 360,000 compounds, 0.48% hits; in the data active means activation above about 15%;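 further: untransfected CHO-K1 host cells lacking M1 receptor as counterscreen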
M1 ag – agonists of human M1 muscarinic receptor | P11229 | CHO-K1 hM1, Fluo-8 calcium fluorescence, agonist mode; 0% DMSO, 100% acetylcholine EC100 | activation, % at 3 µM | 360,000 compounds, 0.33% hits | AID 588814;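 active means activation above the run's mean compound activation plus 3 SD, cut at about 16% in these data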;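 further: peak over basal fluorescence ratio within a 140 s kinetic read after compound addition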
The depositor's hits bear a star; . = no result given. In the library only some 2.4% were active in any assay of this set; here they are far more common.

SMILES	CHRM1 antagonist	M1 PAM	CHO-K1 Ca PAM	CHO-K1 Ca antag	CHO-K1 Ca ag	M1 ag
Cc1ccc(C(=O)N2CCN=C2SCc2ccc([N+](=O)[O-])cc2)cc1C	36*	-22	-12	4	0	-8
O=C(CSc1nc2c(c(=O)[nH]1)CCC2)Nc1ccccc1Cl	-15	10	17	-14	1	-2
O=P1(NC2CCCCC2)OCC2(CO1)COP(=O)(NC1CCCCC1)OC2 (stereo not given)	-18	10	14	-19	0	-2
Cn1c(SCCN2CCCC2)nnc1C1CCN(S(=O)(=O)c2cccc(F)c2)CC1	63*	-31	10	-13	2	-11
COc1ccc(CN(C)C(=O)c2cc(S(=O)(=O)N3CCCCCC3)ccc2OC)cc1OC	-1	8	9	-4	5	5
O=C(CCc1nc(-c2ccccc2)no1)Nc1cccnc1	-3	5	10	-5	16*	-4
N#C/C(=N\Nc1ccccc1)C(N)=S	-12	16	3	18	6	6
CC1=C([N+](=O)[O-])C(c2ccccc2Cl)NC(=O)N1C (stereo not given)	-10	9	23	-10	17*	1
O=C(NCc1ccc(F)cc1)C(=O)NCC1CCCN1S(=O)(=O)c1ccccc1 (stereo not given)	-10	14	10	21	0	-2
O=C(c1ccc(S(=O)(=O)c2cccc(Cl)c2)c([N+](=O)[O-])c1)N1CCN(c2ccccn2)CC1	58*	-19	-10	26*	16*	0
COc1ccc(-c2c(-c3ccc(O)cc3O)n[nH]c2C(F)(F)F)cc1	3	17	-20	12	0	5
CCOC(=O)C1CCCN(C(=O)c2[nH]c(C(F)(F)F)nc2-c2ccccc2)C1 (stereo not given)	-9	-10	-8	0	0	17*
C[C@@H]1CN([C@@H](C)CO)C(=O)CCCn2nncc2CO[C@@H]1CN(C)S(=O)(=O)c1ccc2ccccc2c1	24	-14	-7	14	0	-4
O=C1c2ccccc2C(c2nnnn2Cc2ccccc2)N1CCCN1CCOCC1 (stereo not given)	.	.	11	-21	1	.
CCc1ccc([C@@H]2C[C@H]3[C@@H](CN2S(=O)(=O)c2ccc(C)cc2)C(=O)C[C@@H](c2cccc(Cl)c2)N3S(=O)(=O)c2ccc(C)cc2)cc1	-9	7	-15	6	0	-2
CN1CCC(OC(c2ccccc2)c2ccc(Cl)cc2)C1 (stereo not given)	100*	-31	15	-12	6	-1
CCc1nc2ccc(C(=O)Nc3cccc(NS(C)(=O)=O)c3)cn2c1N(C)CCCc1ccccc1	41*	-22	3	3	2	-7
CCC(C)(C#CCN1CCCCC1)OCCC#N (stereo not given)	69*	-26	11	-2	0	-12
CCC(C(=O)N1CCOCC1)n1nc(C)c2c(C)n(-c3ccccc3)nc2c1=O (stereo not given)	9	-6	-11	-12	0	-4
COc1cnn(-c2ccc(C)cc2)c(=O)c1Br	0	3	17	-19	0	-6
C=CCN(c1ccccc1Cl)S(=O)(=O)c1cccc(C(=O)OCC(=O)N(C)C2CCS(=O)(=O)C2)c1 (stereo not given)	-7	18	9	1	1	-13
COc1ccccc1C(=O)Nc1sc(C(=O)N2CCCC2)c(C)c1C#N	-11	13	17	-1	1	-8
O=C(Nc1cccc(S(=O)(=O)C(F)(F)F)c1)[C@@H]1O[C@H](CO)[C@@H](O)[C@H]1O	-10	7	13	12	0	-2
COc1cc(C)c(Cl)c(C)c1S(=O)(=O)NCc1cccnc1	14	-1	-7	27*	0	-2
CCN(CC)CCN1c2ccccc2Sc2ccccc21	100*	-24	5	-4	5	-5
Cc1cc(C)nc(/N=C(\N)Nc2ccc(OCc3ccccc3)cc2)n1	89*	-41	-12	89*	91*	70*
S=C(Nc1ccccc1Cl)NC1CCN(Cc2ccccc2)CC1	-4	0	-1	8	1	1
O=C1N(c2ccccc2)C[C@@H]2C[C@@H](c3cccc4c3OCO4)N3CCC[C@@]123	49*	-30	4	-8	1	-12
